Experimental findings from PubChem BioAssay (Tox21) are described below.

The nature of assay [1]: qHTS assay for small molecule agonists of the p53 signaling pathway (AID 651631; calls by dose curve; further: nearly all actives have a fitted effect of over 15% in size; further: potency means the concentration at half of the fitted maximal effect). The essentials:
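Quantitative high-throughput format: 4,000 p53RE-bla HCT-116 cells/well, 5 h pre-incubation, 16 h compound exposure at 37 °C, 2 h room-temperature substrate step, fluorescence intensity measured.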

The nature of assay [2]: qHTS assay for small molecules that induce genotoxicity in human embryonic kidney cells expressing luciferase-tagged ATAD5 (AID 651632). Further: nearly all actives have a fitted effect of over 15% in size. Further: potency means the concentration at half of the fitted maximal effect. In outline: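 Luminescent reporter readout, HEK293T ATAD5-luc line: 16 hr drug exposure (37C, 5% CO2) followed by Amplite, 30 min RT.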
(qHTS replaces the single test concentration by a dilution series.)

A short description of assay [3]: qHTS assay for small molecule agonists of the p53 signaling pathway - cell viability (AID 651633; calls by dose curve; further: nearly all actives have a fitted effect of over 30% in size; further: potency means the concentration at half of the fitted maximal effect). In outline: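 p53RE-bla cells, seeded at 4,000 per well and rested 5 h at 37 C/5% CO2, received compounds in DMSO for 16 h at 37 C. CellTiter-Glo was then added, and luminescence was read after 30 min at room temperature to gauge cytotoxicity.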
A short description of assay [4]: qHTS assay for small molecule disruptors of the mitochondrial membrane potential - cell viability (AID 720634; calls by dose curve; further: nearly all actives have a fitted effect of over 20% in size; further: potency means the concentration at half of the fitted maximal effect). The essentials:
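HepG2, 1 hr compound, 37 C. ATP luminescence via CellTiter-Glo, 30 min RT, same well as m-MPI.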

Assay [5] is described as follows: qHTS assay to test for compound auto fluorescence at 535 nm (green) in HepG2 cells (AID 720675).
Assay [6] is described as follows: qHTS assay to test for compound auto fluorescence at 460 nm (blue) in HEK293 cells (AID 720678). Further: potency means the concentration at half of the fitted maximal effect. The essentials: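 Blue read-out at excitation 405 nm and emission 460 nm follows overnight compound exposure of HEK293 cells at 37C in 5% CO2. Activity is given as auto fluorescence equivalency to triamterene.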
A short description of assay [7]: qHTS assay to test for compound auto fluorescence at 590 nm (red) in HEK293 cells (AID 720679). In outline: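 Red channel, Ex/Em 540/590nm; signal expressed as equivalency to Rose Bengal sodium. HEK293, 2,000 cells/well, 10% dialyzed FBS; 23 nL compound pinned after 4-5 hr attachment; overnight 37C/5% CO2 before reading.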
The nature of assay [8]: qHTS assay for small molecule disruptors of the mitochondrial membrane potential (AID 720635). Further: potency means the concentration at half of the fitted maximal effect. In outline: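 HepG2 cells (2,000/well) attached overnight at 37C, then took compound for 1 hr at 37C, 5% CO2. Mito-MPS dye was added for 30 min; fluorescence was read at 490/535 nm (monomers) and 540/590 nm (aggregates).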
The nature of assay [9]: qHTS assay to test for compound auto fluorescence at 590 nm (red) in HepG2 cells (AID 720674). The essentials: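 Compound auto-fluorescence is scored relative to Rose Bengal sodium, measured at 540/590 nm in live HepG2 cultures after 1 hr compound contact (37 C, 5% CO2).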
Assay [10] can be described thus: qHTS assay for small molecules that induce genotoxicity in human embryonic kidney cells expressing luciferase-tagged ATAD5 - cell viability (AID 651634; calls by dose curve; further: nearly all actives have a fitted effect of over 25% in size; further: potency means the concentration at half of the fitted maximal effect). In outline:
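Viability read: CellTiter-Fluor fluorescence, 30 min at 37C. Cells: HEK293T, luciferase-tagged ATAD5. Exposure: 15.5 hr, 37C, 5% CO2, compound or DMSO vehicle.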

SMILES strings stand for the structures. “And” between values parts separate entries of the source, which are not always exact repeats. Equal entries are not always repeated. Inconclusive results are not listed. Where a structure was tested more than once in an assay, its records may differ in their call. The source made the active and inactive calls. Unless noted, the call rests on the fitted dose curve; in most records, active means well fitted curve in the direction sought with a large enough effect in the repeat runs; inconclusive means weak or mixed curves; inactive means no such curve, though single readings can be large; an effect the other way counts as inactive or inconclusive.
On the % scale 0 is the no-effect control and ±100 the full control effect; tags describe the fitted curve by direction and shape or compound fluorescence and quenching.

Take `CN1CCc2cc3c(cc2C1O)OCO3` (centres undefined): the Potency in assay [1] was 61.5 µM (active); in assay [6], 35.5 µM [fluorescent] (active). Further, the Potency result in assay [2], in assay [3], in assay [4] and in [5] was “inactive” in each case. Also, in assay [7], the outcome was inactive.

For `CO/N=C(\C(=O)OC)c1ccccc1CO/N=C(\C)c1cccc(C(F)(F)F)c1`, the Potency is 1.09 µM (active) in [1], 21.7 µM (active) in [4] and 9.69 µM (active) in [8]. The Potency entry in [2], in assay [5] and in assay [6] was “inactive” each time. Further, the result in assay [9] and in assay [7] was inactive.

As for `CCOP(=S)(OCC)Oc1cc(C)nc(N(CC)CC)n1`, the Potency entry in [1], in assay [2], in [10] and in [6] was “inactive” in each case. The Potency in [8] was 48.6 µM (active). The call in [9] and in assay [7] was inactive.

In the case of `ClCBr`, the Potency result in assay [2], in assay [3], in assay [10], in [4], in assay [8] and in [5] was “inactive” each time. Further, the Potency entry in assay [6] was “inactive”. The molecule was called inactive in assay [9] and in [7].

With `Oc1cccc(Cl)c1Cl`, the Potency result in assay [2], in assay [3], in assay [10], in assay [4] and in [6] was “inactive” throughout. Besides, the Potency in [8] is 48.8 µM (active). For the same molecule, the call in assay [9] and in [7] was inactive.

For `COc1cnc(OC)n2nc(NS(=O)(=O)c3c(OCC(F)F)cccc3C(F)(F)F)nc12`, the Potency entry in [2], in [3], in assay [10], in assay [4], in [8] and in [5] was “inactive” in each case. In assay [6], the Potency entry was “inactive”. The molecule was classed as inactive in [9] and in [7].

As for `BrCC(Br)(Br)Br`, the Potency in assay [1] was 7.11 µM (active). Besides, the Potency entry in [3], in assay [4], in [5] and in [6] was “inactive” in each case. Further, the molecule was called inactive in assay [9] and in assay [7].

In the case of `CN(C)C(=S)SSC(=S)N(C)C`, the Potency is 19.1 µM (active) in assay [2]; 29.8 µM (active) and 26.9 µM (active) and 27.3 µM (active) in [3]; 6.68 µM (active) and 26.9 µM (active) in [10]; 335 nM (active) and 30.2 µM (active) and 54.5 nM (active) in assay [8]. The Potency result in assay [4], in assay [5] and in assay [6] was “inactive” each time. Besides, the molecule was called inactive in assay [9] and in assay [7].

As for `CCC[CH2][Sn]([CH2]CCC)([CH2]CCC)[O][Sn]([CH2]CCC)([CH2]CCC)[CH2]CCC`, in assay [2], the activation is -11.2% [at 8.08 µM] (inactive). Further, the Potency was 0.533 µM (active) in assay [3], 0.377 µM (active) in assay [10], 1.68 µM (active) in assay [4] and 0.0752 µM (active) in assay [8]. In addition, the fluorescence, relative to Rose Bengal in assay [9] is -0.33% [at 3.72 µM] (inactive). Besides, in assay [5], the fluorescence, % of fluorescein control was -0.0029% [at 3.72 µM] (inactive). For the same molecule, the fluorescence, % of triamterene in assay [6] was -0.1% [at 3.72 µM] (inactive). Moreover, the fluorescence, % of fluorescent control in assay [7] is -0.182% [at 3.72 µM] (inactive).

As for `CCCCCCC[CH2][Sn]([Cl])([Cl])[CH2]CCCCCCC`, the Potency entry in assay [2], in assay [10], in assay [4] and in assay [6] was “inactive” each time. The Potency was 15.3 µM (active) in [3] and 48.5 µM (active) in assay [8]. Also, in assay [7], the call was inactive.

Regarding `CCC(OC(C)=O)C(CC(C)NC)(c1ccccc1)c1ccccc1` (centres undefined), the Potency entry in assay [2], in assay [10], in assay [4] and in [6] was “inactive” each time. The figures for the Potency in assay [3] and in [8] were 69.2 µM (active) and 49 µM (active), respectively. Moreover, the result in assay [9] and in assay [7] was inactive.

Consider `c1csc(-c2ccc(-c3cccs3)s2)c1`, for which the Potency in assay [1] is 34.4 µM (active); in assay [8], 61.1 µM (active). Besides, the Potency entry in assay [3], in assay [10], in assay [5] and in [6] was “inactive” each time. The outcome in assay [9] and in [7] was inactive.

As for `Nc1nc(N)c(N)c(N)n1`, the Potency entry in assay [2], in assay [3], in assay [10] and in assay [4] was “inactive” each time. Further, the Potency in [8] was 8.68 µM (active). Besides, the result in assay [9] and in assay [7] was inactive.

`CC(Cc1ccc(OCC(=O)O)cc1)NCC(O)c1csc(C(F)(F)F)n1` (centres undefined): the Potency result in assay [2], in assay [3], in assay [10], in [4], in [8] and in assay [5] was “inactive” in each case. In addition, the Potency entry in [6] was “inactive”. The result in [7] was inactive.

Turning to `CCCCc1ccccc1`, the Potency entry in [2], in assay [3], in assay [10], in assay [4], in [8] and in assay [6] was “inactive” in each case. The molecule was called inactive in [9] and in [7].

Regarding `CC1CN1` (centres undefined), the Potency entry in [1], in assay [3], in assay [4], in assay [8], in assay [5] and in assay [6] was “inactive” each time. Also, the result in assay [9] and in assay [7] was inactive.

Take `CCn1cc[n+](C)c1` (tested in a mixture with another compound): the Potency result in assay [2], in assay [3], in [10], in assay [4], in assay [8] and in [6] was “inactive” each time. In addition, in [7], the call was inactive.

For `C=C(C)C(=O)[O][Sn]([CH2]CCC)([CH2]CCC)[CH2]CCC`, the Potency entry in assay [2], in assay [5] and in [6] was “inactive” each time. The Potency in [3] is 0.611 µM (active); in [10], 0.611 µM (active); in [4], 3.86 µM (active); in assay [8], 0.0611 µM (active). Also, in assay [7], the call was inactive.

`O=C1C[C@@H]2OCC=C3CN4CC[C@]56c7ccccc7N1[C@H]5[C@H]2[C@H]3C[C@H]46`: the Potency entry in [1], in [10], in assay [4], in [8], in assay [5] and in [6] was “inactive” each time. The result in assay [9] and in assay [7] was inactive.

Regarding `c1cc[n+]2c(c1)-c1cccc[n+]1CC2`, the Potency result in assay [2], in [3], in [10], in [4], in assay [8] and in [6] was “inactive” each time. For the same molecule, the molecule was called inactive in [9] and in [7].

As to `c1ccc(N=NNc2ccccc2)cc1`, the Potency result in assay [2], in [3] and in [6] was “inactive” throughout. In addition, the Potency in [10] is 5.45 µM (active); in assay [4] it was 56.4 µM (active); in assay [8] it was 7.1 µM (active) and 5.45 µM (active). Further, the molecule was classed as inactive in assay [9] and in assay [7].

For `CNC(=O)CSP(=O)(OC)OC`, the Potency entry in [2], in [3], in assay [10], in assay [4], in [8] and in assay [5] was “inactive” in each case. Further, the Potency entry in assay [6] is “inactive”. Further, the result in [7] was inactive.

In the case of `C=CCOC(=O)c1ccccc1N`, the Potency result in assay [2], in assay [3], in assay [10], in assay [4], in assay [8] and in assay [5] was “inactive” throughout. Further, the Potency entry in assay [6] is “inactive”. Further, the call in [9] and in assay [7] was inactive.

In the case of `CCCCCCCCCCCCCCn1cc[n+](C)c1`, the Potency result in [2] and in assay [6] was “inactive” in each case. For the same molecule, the Potency is 43.4 µM (active) and 67.8 µM (active) and inactive in assay [3]; 61.3 µM (active) in [10]; 54.6 µM (active) and inactive in [4]; 10.7 µM (active) and 34.3 µM (active) in assay [8]. The molecule was classed as inactive in assay [9] and in assay [7].

For `O=[N+]([O-])c1cc(C(F)(F)F)c(Cl)c([N+](=O)[O-])c1Nc1ncc(C(F)(F)F)cc1Cl`, the Potency result in [2], in assay [5] and in [6] was “inactive” in each case. Further, the Potency in [3] is 27.3 µM (active); in assay [10], 30.6 µM (active); in [4] it was 0.172 µM (active); in assay [8], 0.243 µM (active). Moreover, the call in assay [7] was inactive.
